Test results reported in PubChem BioAssay AID488841 (Sanford-Burnham Center for Chemical Genomics, 2010).
Screen size: about 1,400 compounds; about 380 (27%) were called active.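 The calls were made as follows: active = mean inhibition above 50% across duplicate retests at 10 µM; inactive = the rest.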 This is one part of the list.

Assay: yeast NALP1 reporter signal suppression – S. cerevisiae, luminescence, single concentration, NALP1 inhibitor project, confirmation (AID 488841);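 also: plate controls were DMSO in galactose medium for no effect and cells in plain SD medium for full effect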
Conditions: S. cerevisiae NALP1/ASC/Caspase-1 reporter, beta-gal luminescence; at 10 µM; hits give high values

inhibition, active:
c1ccc(-c2ccc(-c3cn4c(n3)CCC4)cc2)cc1 85.2%, O=S(=O)(Nc1cc(Sc2cccc3cccnc23)c(O)c2ccccc12)c1ccc(F)cc1 56.7%, Cc1cc(Nc2ccccc2)nc2cc(O)ccc12 84.7%, CCOc1cc(CNC2CCCC2)cc(Cl)c1OCc1ccc(F)cc1 50.7%, C=CCSc1nsc(NC(=O)Nc2ccc(F)cc2)n1 97.7%, COc1ccccc1OCC(=O)NCCSCc1cccc(Cl)c1 59.4%, COc1ccc(-c2csc3ncnc(Oc4cccc5ccc(C)nc45)c23)cc1 67.6%, O=C1CC(c2ccccc2Cl)CC(O)=C1C=Nc1ccccc1 (stereo unspecified) 52.8%, Nc1ccc(Oc2cccc(Oc3ccc(N)cc3)c2)cc1 50.5%, Cc1ccccc1OCCCSc1nc2ccccc2[nH]1 63%

inhibition, inactive:
Cn1nc(-c2ccccc2)c(-c2nc(-c3ccc(Cl)cc3)no2)c1Cl 16.6%, Clc1ccc2c(N/N=C/c3ccc(Br)cc3)ccnc2c1 47.6%, O=C(Nc1ccc(Cl)cc1)C1=Cc2ccccc2OC1 48.8%, CCN(CC)S(=O)(=O)c1cccc(C(=O)Oc2cccc(NC(=O)c3cccs3)c2)c1 36%, NC(=NCCc1ccc(Cl)cc1)NS(=O)(=O)c1ccc(F)cc1 23.1%, Cc1ccc(Sc2nnc(Cc3ccccc3)c3ccccc23)cc1 38.2%, COc1ccc2oc(=Nc3ccccc3)c(-c3nc4ccccc4[nH]3)cc2c1 38%, COC(=O)C1=C(C)NC(C)=C(C(=O)OC)C1c1ccc(OC(=O)c2oc3ccccc3c2C)c(OC)c1 10.6%, Fc1ccc(Nc2ccnc(Nc3ccc(F)cc3)n2)cc1 29.5%, O=C(c1ccco1)N1CCN(Cc2cn[nH]c2-c2cccc3ccccc23)CC1 25.2%, Cc1cccc(N/C=C/C(=C(C#N)C#N)N(C)C)c1 30.9%, CC(C)CN=C(NS(=O)(=O)c1ccccc1)C(Cl)(Cl)Cl 43.6%, Cc1cccnc1NC(=O)c1ccccc1NC(=O)C(C)(C)C 36.7%, O=C1C2C(C(=O)N1/N=C/c1ccc([N+](=O)[O-])o1)C1C=CC2C12CC2 (stereo unspecified) 34.8%, Clc1ccc(N2CCN(c3cnc4ccccc4n3)CC2)cc1 37.4%, CCCCOc1ccc(CSC2=NCCN2)cc1[N+](=O)[O-] 43.9%, C/C(=N\Nc1nc2c(s1)CCCC2)c1ccccc1 29.5%, O=C(Cc1ccc(Cl)cc1)Oc1cccc2cccnc12 27.7%, Cc1cccc(C(=O)NCc2ccc(S(N)(=O)=O)cc2)c1[N+](=O)[O-] 36.4%, CN1CCN(C(=O)CSc2nc3c(c(=O)n(C)c(=O)n3C)n2C)CC1 29.1%, O=C(COc1ccc(CO)cc1Cl)Nc1ccc(F)cc1 25.6%, Fc1ccc(Nc2nc(Oc3ccccc3F)nc(N3CCCC3)n2)cc1 29.2%, COc1ccc(C(C)C)cc1S(=O)(=O)n1cnc(C)c1 18.5%, O=C(NCCCn1ccnc1)c1ccc(Br)o1 22.2%, CS(=O)(=O)N(CC(=O)Nc1ccccc1Sc1ccccc1)C1CCCCC1 -0.35%, CCC(C)c1ccccc1NC(=O)CN1CCN(C/C=C/c2ccccc2)CC1 (stereo unspecified) 46.3%
